A word on the inhibition: it is the change of the read-out against control, counted positive when it falls.

Among the data in ChEMBL document CHEMBL1961873, “Compounds: GSK PKIS; Assays: Nanosyn kinase panel” (2012) are inhibition values, retold here.

Assay [1] has as its target Serine/threonine-protein kinase pim-2 (Homo sapiens) (UniProt Q9P1W9). Conditions: at 1 µM.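 Also: each value is a mean of the inhibition measurements against the kinase.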
Assay [2] has as its target Serine/threonine-protein kinase pim-3 (Homo sapiens) (UniProt Q86V86). To be noted: at 0.1 µM.
For assay [3] the target is unchanged. To be noted: at 1 µM.
Assay [4] has as its target T1, MAP kinase-activated protein kinase 5 (Homo sapiens) (UniProt Q8IW41).
T1 sequence (whole entry): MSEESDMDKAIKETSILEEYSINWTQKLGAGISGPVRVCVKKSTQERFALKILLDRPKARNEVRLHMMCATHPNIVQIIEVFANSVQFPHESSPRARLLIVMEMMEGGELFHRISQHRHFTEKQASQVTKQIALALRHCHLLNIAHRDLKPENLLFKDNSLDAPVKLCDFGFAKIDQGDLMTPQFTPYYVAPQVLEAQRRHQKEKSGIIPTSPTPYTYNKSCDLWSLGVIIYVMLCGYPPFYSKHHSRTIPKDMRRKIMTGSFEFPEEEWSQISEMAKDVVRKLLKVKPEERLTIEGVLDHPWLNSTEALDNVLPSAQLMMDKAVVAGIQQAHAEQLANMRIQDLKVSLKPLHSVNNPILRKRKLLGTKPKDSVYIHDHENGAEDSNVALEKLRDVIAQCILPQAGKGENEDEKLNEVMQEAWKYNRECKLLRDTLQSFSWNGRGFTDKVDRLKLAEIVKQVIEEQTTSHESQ
To be noted: at 0.1 µM.

Assay [5] deals with T1, MAP kinase-activated protein kinase 5 (Homo sapiens). Conditions: at 1 µM.
Assay [6] concerns the target Serine/threonine-protein kinase SIK1 (Homo sapiens) (UniProt P57059). To be noted: at 0.1 µM.
Assay [7] shares this target. To be noted: at 1 µM.
Assay [8] has as its target Serine/threonine-protein kinase SIK2 (Homo sapiens) (UniProt Q9H0K1). Conditions: at 0.1 µM.
For assay [9] the target is unchanged. Conditions: at 1 µM.
Assay [10] has as its target T2, Serine/threonine-protein kinase TBK1 (Homo sapiens) (UniProt Q9UHD2).
T2 sequence (whole entry): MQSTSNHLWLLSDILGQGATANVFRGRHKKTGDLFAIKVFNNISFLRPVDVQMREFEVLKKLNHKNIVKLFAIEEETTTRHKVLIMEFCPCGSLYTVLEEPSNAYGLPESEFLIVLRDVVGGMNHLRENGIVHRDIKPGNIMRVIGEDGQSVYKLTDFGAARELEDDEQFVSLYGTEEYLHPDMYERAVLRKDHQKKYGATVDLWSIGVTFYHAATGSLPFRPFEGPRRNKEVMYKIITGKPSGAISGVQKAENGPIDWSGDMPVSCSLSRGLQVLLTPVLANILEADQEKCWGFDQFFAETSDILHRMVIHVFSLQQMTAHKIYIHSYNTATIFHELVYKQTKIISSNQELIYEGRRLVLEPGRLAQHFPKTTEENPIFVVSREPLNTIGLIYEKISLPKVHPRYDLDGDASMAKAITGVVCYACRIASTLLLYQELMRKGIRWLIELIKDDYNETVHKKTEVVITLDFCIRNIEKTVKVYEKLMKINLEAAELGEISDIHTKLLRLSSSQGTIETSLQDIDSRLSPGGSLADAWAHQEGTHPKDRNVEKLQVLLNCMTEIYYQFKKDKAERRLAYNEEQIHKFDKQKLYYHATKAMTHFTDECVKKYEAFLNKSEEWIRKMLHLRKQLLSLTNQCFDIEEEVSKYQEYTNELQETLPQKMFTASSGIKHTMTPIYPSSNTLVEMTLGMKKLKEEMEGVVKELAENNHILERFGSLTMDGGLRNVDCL
To be noted: at 0.1 µM.

Assay [11] concerns the target T2, Serine/threonine-protein kinase TBK1 (Homo sapiens). Conditions: at 1 µM.
The target of assay [12] is T3, Testis-specific serine/threonine-protein kinase 1 (Homo sapiens) (UniProt Q9BXA7).
T3 sequence (whole entry): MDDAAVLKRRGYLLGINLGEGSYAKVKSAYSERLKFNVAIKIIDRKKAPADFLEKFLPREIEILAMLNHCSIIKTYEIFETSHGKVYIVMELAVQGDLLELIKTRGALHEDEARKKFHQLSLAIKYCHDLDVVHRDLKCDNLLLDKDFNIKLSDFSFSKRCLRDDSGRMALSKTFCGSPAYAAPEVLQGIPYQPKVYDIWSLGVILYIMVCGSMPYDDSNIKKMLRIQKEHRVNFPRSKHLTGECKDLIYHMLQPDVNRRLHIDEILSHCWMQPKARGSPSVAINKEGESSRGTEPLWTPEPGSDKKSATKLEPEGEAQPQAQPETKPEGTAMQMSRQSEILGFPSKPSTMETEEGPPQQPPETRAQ
Conditions: at 0.1 µM.

Assay [13] has as its target T3, Testis-specific serine/threonine-protein kinase 1 (Homo sapiens). Conditions: at 1 µM.
Assay [14] addresses T4, Testis-specific serine/threonine-protein kinase 2 (Homo sapiens) (UniProt Q96PF2).
T4 sequence (whole entry): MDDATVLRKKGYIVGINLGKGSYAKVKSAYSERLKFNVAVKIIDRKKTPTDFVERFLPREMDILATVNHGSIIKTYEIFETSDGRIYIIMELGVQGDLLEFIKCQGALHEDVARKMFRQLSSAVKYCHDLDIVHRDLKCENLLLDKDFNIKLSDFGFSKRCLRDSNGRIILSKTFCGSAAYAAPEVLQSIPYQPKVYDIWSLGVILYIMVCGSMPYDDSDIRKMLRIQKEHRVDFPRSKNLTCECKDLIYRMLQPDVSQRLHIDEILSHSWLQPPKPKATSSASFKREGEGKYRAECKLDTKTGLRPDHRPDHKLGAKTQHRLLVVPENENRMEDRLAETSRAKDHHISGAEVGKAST
Conditions: at 0.1 µM.

Assay [15] concerns the target T4, Testis-specific serine/threonine-protein kinase 2 (Homo sapiens). Conditions: at 1 µM.
The target in assay [16] is Casein kinase I isoform alpha (Homo sapiens) (UniProt P48729). To be noted: at 0.1 µM.
Assay [17] shares this target. Conditions: at 1 µM.
Assay [18] deals with Casein kinase I isoform gamma-1 (Homo sapiens) (UniProt Q9HCP0). To be noted: at 0.1 µM.
The target is the same in assay [19]. To be noted: at 1 µM.
Assay [20] concerns the target Casein kinase I isoform gamma-2 (Homo sapiens) (UniProt P78368). Conditions: at 0.1 µM.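 Also: values are mean inhibition figures reported as part of the GSK PKIS dataset.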

Sequence of Serine/threonine-protein kinase SIK2 (Homo sapiens) (Q9H0K1 whole entry, looked up): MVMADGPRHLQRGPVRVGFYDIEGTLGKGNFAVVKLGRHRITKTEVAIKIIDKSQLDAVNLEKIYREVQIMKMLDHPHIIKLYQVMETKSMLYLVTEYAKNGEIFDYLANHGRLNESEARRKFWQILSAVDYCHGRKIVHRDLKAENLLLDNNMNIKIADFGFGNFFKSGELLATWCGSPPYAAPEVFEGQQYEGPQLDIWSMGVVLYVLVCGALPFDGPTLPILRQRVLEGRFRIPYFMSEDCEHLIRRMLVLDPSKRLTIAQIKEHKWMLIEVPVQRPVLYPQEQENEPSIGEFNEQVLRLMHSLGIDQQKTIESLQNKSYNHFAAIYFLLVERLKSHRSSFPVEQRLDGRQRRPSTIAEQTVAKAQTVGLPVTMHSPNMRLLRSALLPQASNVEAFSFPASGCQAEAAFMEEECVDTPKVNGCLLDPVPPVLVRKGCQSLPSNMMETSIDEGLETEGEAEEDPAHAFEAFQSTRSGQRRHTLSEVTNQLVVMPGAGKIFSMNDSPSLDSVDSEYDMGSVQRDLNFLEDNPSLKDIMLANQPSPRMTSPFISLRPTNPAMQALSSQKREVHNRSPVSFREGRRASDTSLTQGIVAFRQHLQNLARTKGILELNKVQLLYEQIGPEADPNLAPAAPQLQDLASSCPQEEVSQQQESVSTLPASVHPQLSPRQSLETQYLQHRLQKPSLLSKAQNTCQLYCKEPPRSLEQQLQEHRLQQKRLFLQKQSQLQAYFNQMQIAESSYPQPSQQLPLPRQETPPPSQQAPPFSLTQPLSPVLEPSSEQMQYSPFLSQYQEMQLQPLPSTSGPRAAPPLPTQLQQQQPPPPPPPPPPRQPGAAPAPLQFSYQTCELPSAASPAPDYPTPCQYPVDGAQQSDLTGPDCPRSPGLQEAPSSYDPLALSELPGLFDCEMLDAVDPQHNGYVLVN
Sequence of Casein kinase I isoform gamma-1 (Homo sapiens) (Q9HCP0 whole entry, looked up, canonical isoform): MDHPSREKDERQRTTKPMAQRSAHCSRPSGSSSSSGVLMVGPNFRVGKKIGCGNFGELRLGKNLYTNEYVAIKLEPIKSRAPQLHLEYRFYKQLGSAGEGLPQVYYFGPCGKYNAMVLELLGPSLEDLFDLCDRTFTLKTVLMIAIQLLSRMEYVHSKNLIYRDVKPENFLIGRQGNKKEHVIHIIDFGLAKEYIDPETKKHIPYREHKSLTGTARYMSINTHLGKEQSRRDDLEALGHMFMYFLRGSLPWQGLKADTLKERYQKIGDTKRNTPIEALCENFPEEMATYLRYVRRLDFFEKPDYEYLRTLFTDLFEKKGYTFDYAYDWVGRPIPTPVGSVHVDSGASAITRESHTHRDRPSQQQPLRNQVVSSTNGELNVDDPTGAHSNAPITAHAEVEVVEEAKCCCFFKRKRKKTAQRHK
Sequence of Serine/threonine-protein kinase pim-2 (Homo sapiens) (Q9P1W9 whole entry, looked up): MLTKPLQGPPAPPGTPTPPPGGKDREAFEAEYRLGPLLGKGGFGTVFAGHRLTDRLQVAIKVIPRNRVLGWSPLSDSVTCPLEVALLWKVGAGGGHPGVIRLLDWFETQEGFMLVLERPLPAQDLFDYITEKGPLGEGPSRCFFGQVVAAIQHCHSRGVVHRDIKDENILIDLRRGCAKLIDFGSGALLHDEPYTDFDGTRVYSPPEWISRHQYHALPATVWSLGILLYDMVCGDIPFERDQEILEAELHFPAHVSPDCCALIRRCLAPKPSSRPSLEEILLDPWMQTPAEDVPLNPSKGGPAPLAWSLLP
Sequence of Serine/threonine-protein kinase SIK1 (Homo sapiens) (P57059 whole entry): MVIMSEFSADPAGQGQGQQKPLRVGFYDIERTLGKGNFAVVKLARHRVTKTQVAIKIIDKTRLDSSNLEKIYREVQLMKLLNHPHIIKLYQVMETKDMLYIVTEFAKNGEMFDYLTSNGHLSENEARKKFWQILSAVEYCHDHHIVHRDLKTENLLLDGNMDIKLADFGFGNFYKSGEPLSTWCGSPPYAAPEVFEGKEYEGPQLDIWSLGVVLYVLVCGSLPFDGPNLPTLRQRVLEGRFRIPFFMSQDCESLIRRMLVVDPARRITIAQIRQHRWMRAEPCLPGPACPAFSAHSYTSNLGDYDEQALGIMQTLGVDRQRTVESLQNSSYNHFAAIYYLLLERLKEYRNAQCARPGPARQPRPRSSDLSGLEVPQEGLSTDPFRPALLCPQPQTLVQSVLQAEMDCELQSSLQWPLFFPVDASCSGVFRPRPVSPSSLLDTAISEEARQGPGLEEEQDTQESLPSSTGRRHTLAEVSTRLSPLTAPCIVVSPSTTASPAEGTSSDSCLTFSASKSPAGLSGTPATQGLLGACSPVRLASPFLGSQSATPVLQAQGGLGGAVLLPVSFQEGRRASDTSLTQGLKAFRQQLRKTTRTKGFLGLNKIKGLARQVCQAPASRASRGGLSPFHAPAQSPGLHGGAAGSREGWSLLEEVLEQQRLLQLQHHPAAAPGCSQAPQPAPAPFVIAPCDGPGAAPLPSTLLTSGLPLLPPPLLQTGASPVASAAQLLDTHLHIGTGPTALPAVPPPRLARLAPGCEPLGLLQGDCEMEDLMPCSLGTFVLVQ
Sequence of Casein kinase I isoform alpha (Homo sapiens) (P48729 2-337 limits assumed): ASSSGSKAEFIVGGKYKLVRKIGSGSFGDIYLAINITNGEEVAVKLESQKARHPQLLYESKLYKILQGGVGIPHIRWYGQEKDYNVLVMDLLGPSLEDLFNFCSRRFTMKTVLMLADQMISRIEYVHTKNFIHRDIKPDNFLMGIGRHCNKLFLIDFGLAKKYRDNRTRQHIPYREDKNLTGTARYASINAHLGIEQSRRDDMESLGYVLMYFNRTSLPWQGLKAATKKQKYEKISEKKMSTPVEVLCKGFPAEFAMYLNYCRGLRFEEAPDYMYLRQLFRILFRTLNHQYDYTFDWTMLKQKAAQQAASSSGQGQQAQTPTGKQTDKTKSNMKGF
Sequence of Casein kinase I isoform gamma-2 (Homo sapiens) (P78368 whole entry, looked up, canonical isoform): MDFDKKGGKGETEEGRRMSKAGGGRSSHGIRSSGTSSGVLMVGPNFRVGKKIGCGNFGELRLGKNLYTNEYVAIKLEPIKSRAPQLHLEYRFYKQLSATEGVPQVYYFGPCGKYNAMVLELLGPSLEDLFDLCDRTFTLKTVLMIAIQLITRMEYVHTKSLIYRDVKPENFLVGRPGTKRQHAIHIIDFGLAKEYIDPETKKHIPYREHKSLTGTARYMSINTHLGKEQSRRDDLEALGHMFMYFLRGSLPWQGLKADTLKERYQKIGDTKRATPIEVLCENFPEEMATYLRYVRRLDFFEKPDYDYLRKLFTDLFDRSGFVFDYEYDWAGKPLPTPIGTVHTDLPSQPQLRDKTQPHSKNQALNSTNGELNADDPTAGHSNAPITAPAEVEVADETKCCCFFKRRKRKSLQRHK

With `N#Cc1c(NC(=O)c2ccc(F)cc2)sc2c1CCCC2`, the inhibition in assay [1] is -0.05%; in [2], 0.71%; in assay [3] it was 1.6%; in [4] it was 0.52%; in [5], -0.3%; in assay [6], 1.57%. Further, the inhibition in [7] was 3.96%; in assay [8], -1.57%; in [9], 8.23%; in [10], 0.78%; in [11] it was 0.54%; in assay [12] it was 0.45%. Moreover, the inhibition was 0.89% in [13]; 0.22% in [14]; 0.33% in [15]; -0.68% in assay [16]; 1.93% in assay [17]; 0.85% in assay [18]. The inhibition came out at 0.78% in assay [19] and 0.66% in assay [20].
Take `CC(C)COC(=O)c1ccc2c(c1)/C(=C/Nc1ccc(S(N)(=O)=O)cc1)C(=O)N2`: the inhibition in [1] was 5.85%; in [2] it was 8.76%; in assay [3], 48.8%; in [4], -0.6%; in assay [5], 1.18%; in assay [6], 2.01%. In addition, the inhibition is 72.2% in assay [7]; 4.76% in assay [8]; 39.7% in [9]; 38.1% in [10]; 82.9% in [11]; 11.4% in [12]. Moreover, the inhibition was 50.2% in [13]; -0.78% in assay [14]; 0.83% in [15]; -2% in assay [16]; 1.61% in [17]; -1.63% in assay [18]. Also, the inhibition in [19] was 7.57%; in assay [20], -1.09%.
With `Cc1cccc(Nc2ncc(-c3ccccc3)o2)c1`, the inhibition in assay [1] was 0.42%; in assay [2], -0.05%; in [3], 1.97%; in [4], 1.69%; in assay [5], 0.97%; in [6], 3.47%. The inhibition in [7] was 12.8%; in assay [8], -1.34%; in assay [9], 9.41%; in assay [10], 2.6%; in [11], 7.09%; in [12] it was 2.67%. Moreover, the inhibition in assay [13] is 4.49%; in [14], 0.72%; in assay [15] it was 1.53%; in assay [16], 3.35%; in assay [17], 9.63%; in [18], 2.09%. Further, the inhibition in assay [19] worked out at 4.93%; in assay [20], 1.92%.
For `Clc1ccc(-c2nn3ncccc3c2-c2ccnc(Nc3ccccc3)n2)cc1`, the inhibition in assay [1] was 0.51%; in assay [2] it was 3.12%; in [3], 0.33%; in assay [4], 0.57%; in assay [5], -0.73%; in assay [6] it was 3.67%. Moreover, the inhibition in assay [7] was 13.6%; in [8], -1.6%; in [9], 13.9%; in assay [10] it was 1.29%; in assay [11], 2.57%; in assay [12], 0.84%. In addition, the inhibition in [13] is 0.18%; in assay [14] it was 2.19%; in assay [15], -0.46%; in assay [16], 5.52%; in assay [17], 39.6%; in assay [18], 3.83%. The values for the inhibition in [19] and in assay [20] were 1.87% and 0.23%, respectively.
In the case of `COc1ccc2c(-c3ccnc(Nc4cccc(OC(F)(F)F)c4)n3)cnn2n1`, the inhibition in assay [1] was 0.02%; in assay [2] it was 0.74%; in [3], 1.07%; in assay [4], 1.98%; in [5] it was 3.27%; in assay [6] it was 7.04%. Besides, the inhibition in [7] was 12.8%; in assay [8], 9.16%; in [9], 12.1%; in assay [10], 7.22%; in assay [11], 31.6%; in [12], 3.88%. Besides, the inhibition in assay [13] was 7%; in [14], 3.39%; in [15] it was 2.18%; in assay [16] it was 2.85%; in assay [17], 9.17%; in assay [18], 3.59%. The inhibition stood at 6.06% in assay [19] and 3.21% in [20].
As for `COc1cc(Nc2nccc(Nc3ccc4c(C)n[nH]c4c3)n2)cc(OC)c1OC`, the inhibition was 1.57% in [1]; 2.01% in assay [2]; -0.7% in [3]; -0.04% in assay [4]; -1.77% in assay [5]; 8.95% in [6]. The inhibition in assay [7] came out at 51.2%; in assay [8], 4.45%; in assay [9], 28%; in assay [10], 4.57%; in assay [11] it was 26.3%; in assay [12], 1.79%. For the same molecule, the inhibition in [13] is 12.6%; in [14], -0.93%; in assay [15] it was -0.95%; in assay [16] it was 0.44%; in [17] it was 0.47%; in [18], 2.35%. Moreover, the inhibition in assay [19] was 1.23%; in assay [20], -0.28%.
As to `CCN1CCC(CC(=O)Nc2n[nH]c3nnc(-c4cccc(F)c4F)cc23)CC1`, the inhibition in assay [1] worked out at 1.56%; in assay [2] it was 1.76%; in assay [3], 2.5%; in assay [4], 1.08%; in assay [5], 1.15%; in [6], 4.85%. In addition, the inhibition in [7] is 5.87%; in assay [8] it was -1.82%; in [9] it was 1.81%; in assay [10], 1.12%; in assay [11], 4.19%; in assay [12] it was 2.14%. Also, the inhibition was 1.72% in [13]; 3.15% in [14]; 1.74% in assay [15]; 0.5% in [16]; -1.29% in assay [17]; 0.85% in assay [18]. Also, the results for the inhibition in [19] and in [20] were 2.08% and -0.21%, respectively.
